For ten molecules, composite z-score results are on record in PubChem BioAssay.

The structures appear in SMILES notation.

This test has as its system wheat germ agglutinin (Triticum aestivum), Alexa647-labelled. Kind of test: Alexa647-WGA lectin binding to printed small molecules – biochemical, small-molecule microarray, 635/667 nm fluorescence, artefact control for SMM control-protein annotation, profiling panel (AID 1140).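 Note: score merges 667 nm feature emission with signal to noise over triplicate slides.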 Particulars: WGA-A647 binding, 635 nm fluorescence, higher = more signal.
`CCCC=C(CCC)[C@@H](NS(=O)(=O)c1ccc(-c2ccccc2)cc1)c1ccc(C(=O)OC)cc1`: the composite z-score was -0.153.

In the case of `COc1ccc([Si](C)(C)[C@@H]2[C@@H](CC(=O)N(CCO)Cc3ccccc3)O[C@]3(C(=O)N(Cc4cccc(N5CCC5=O)c4)c4ccccc43)[C@H]2C)cc1`, the composite z-score stood at 0.163.

In turn, `CCC1=C2CN(Cc3ccccc3Br)[C@@H]([C@@H](O)Cc3ccccc3)C2C=CCC1` (stereo not given in full) returned a composite z-score of 0.291.

In the case of `CO[C@H]1COC(=O)[C@H](C)COC(=O)[C@H](Cc2ccccc2)NC(=O)CC=C[C@H]1C`, the composite z-score was -1.5.

`Cc1ccc(S[C@]2(C(=O)NC3CC3)CC(=O)N(Cc3cc(C(F)(F)F)cc(C(F)(F)F)c3)[C@@H]2c2ccc(CO)cc2)cc1` registered a composite z-score of 0.31.

Take `CCCC[C@@H]1C[C@H]1[C@@H](NC(=O)c1cccs1)c1ccc(Cl)cc1`: the composite z-score is -0.746.

For the molecule `COC(=O)C(CC#Cc1ccc2c(c1)[C@]1(C(=O)N2)[C@H](C(=O)N2CCCCCCC2)[C@H]2C(=O)O[C@H](c3ccccc3)[C@H](c3ccccc3)N2[C@@H]1c1ccc(O)cc1)C(=O)OC`, the composite z-score is -1.42.

Regarding `CC(C)N1CC=CC23O[C@@H]4/C=C\CCCOC(=O)C4[C@H]2C(=O)N(CCO)[C@@H]3C1=O` (stereo not given in full), the composite z-score is -0.505.

The molecule `O=C1O[C@H](c2ccccc2)[C@H](c2ccccc2)N2[C@H]1[C@@H](C(=O)NC[C@H](O)c1ccccc1)[C@]1(C(=O)Nc3ccc(C#CC4=CCCCC4)cc31)[C@H]2c1ccc(OCCO)cc1` returned a composite z-score of 0.944.

`Cc1ccc(S[C@]2(C(=O)NC(C)C)CC(=O)N(C3Cc4ccccc4C3)[C@@H]2c2ccc(CO)cc2)cc1`: the composite z-score came out at 0.923.
